Screening data deposited in PubChem by several laboratories.
FAK blocker: FAK kinase inhibitors, primary screen, biochemical | inhibition, %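 (tested at 7 µM)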 | Focal adhesion kinase 1 (Homo sapiens), Q05397 | 97,000 compounds, 0.84% hits | biochemical FAK kinase activity assay; in the data active = inhibition above about 19%;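 note: 0% = DMSO and 100% = reference compound high control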
PLK1 PBD inh: Plk1 polo box domain binding inhibitors, primary screen, biochemical, fluorescence polarization; Serine/threonine-protein kinase PLK1 (Homo sapiens), P53350; Plk1 PBD phosphopeptide binding; inhibition, %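 (tested at about 20 µM)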; 97,000 compounds, 0.13% hits; AID 693, 2007; in the data active = inhibition above about 34%, passing the limit was not always enough
PLK1 inh: human PLK1 kinase inhibitors, primary screen, biochemical, TR-FRET; Serine/threonine-protein kinase PLK1 (Homo sapiens), P53350; recombinant PLK1 kinase, TR-FRET peptide phosphorylation; inhibition, % at 10 µM; 97,000 compounds, 0.53% hits; AID 619, 2007;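 active = inhibition of 50% or more in the single-concentration screen; inactive = inhibition below 50%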;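 note: 0% = DMSO max control and 100% = H-89 dihydrochloride min control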
EphB4 ephrin blk: EphB4-ephrin-B2 interaction antagonists, primary screen, biochemical, TNYL-RAW peptide probe, fluorescence polarization | Ephrin type-B receptor 4 (Homo sapiens), P54760 | EphB4 LBD / TNYL-RAW-Alexa532 peptide | inhibition, % at 7 µM | 97,000 compounds, 0.15% hits;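 active = inhibition above the screen-wide mean inhibition plus 3 SD, cut at about 15% in these data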;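 note: 0% = DMSO wells and 100% = excess unlabeled TNYL-RAW peptide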
Target sequence (P54760 whole entry, looked up, the tested form may be a part): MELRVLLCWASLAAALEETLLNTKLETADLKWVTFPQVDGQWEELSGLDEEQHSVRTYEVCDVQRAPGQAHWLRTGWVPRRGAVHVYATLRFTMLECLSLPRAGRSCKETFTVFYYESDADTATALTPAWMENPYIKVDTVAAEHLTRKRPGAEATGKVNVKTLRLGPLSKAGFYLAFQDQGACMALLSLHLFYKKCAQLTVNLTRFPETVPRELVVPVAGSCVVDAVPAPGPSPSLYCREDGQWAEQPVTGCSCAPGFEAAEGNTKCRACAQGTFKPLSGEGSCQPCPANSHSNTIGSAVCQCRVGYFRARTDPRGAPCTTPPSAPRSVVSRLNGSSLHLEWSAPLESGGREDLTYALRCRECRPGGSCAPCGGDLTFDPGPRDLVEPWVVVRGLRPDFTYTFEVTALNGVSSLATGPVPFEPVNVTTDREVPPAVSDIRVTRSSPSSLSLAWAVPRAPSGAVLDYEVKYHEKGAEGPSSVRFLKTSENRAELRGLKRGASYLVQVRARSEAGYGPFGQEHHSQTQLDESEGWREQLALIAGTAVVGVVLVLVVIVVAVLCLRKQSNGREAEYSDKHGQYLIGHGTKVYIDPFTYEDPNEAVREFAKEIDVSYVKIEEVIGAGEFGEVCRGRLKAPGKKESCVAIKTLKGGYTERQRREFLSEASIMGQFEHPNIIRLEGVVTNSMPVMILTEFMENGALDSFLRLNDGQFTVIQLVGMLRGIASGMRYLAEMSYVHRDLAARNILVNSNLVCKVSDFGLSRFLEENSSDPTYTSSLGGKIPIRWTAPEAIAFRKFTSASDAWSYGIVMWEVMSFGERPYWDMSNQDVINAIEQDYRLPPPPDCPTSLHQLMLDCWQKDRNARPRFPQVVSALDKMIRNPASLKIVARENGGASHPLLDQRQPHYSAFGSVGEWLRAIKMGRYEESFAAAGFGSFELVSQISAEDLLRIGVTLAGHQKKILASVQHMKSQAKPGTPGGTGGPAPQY
Smad3 FoxH1 inh: Smad3/FoxH1 peptide binding inhibitors, primary screen, biochemical, TR-FRET; Mothers against decapentaplegic homolog 3 (Homo sapiens), P84022; TR-FRET Smad3/Dy647-FoxH1 peptide binding, europium anti-His; inhibition, % at 25 µM; 88,000 compounds, 0.29% hits; AID 630, 2007;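 active = compounds that reduce the energy-transfer binding signal between the protein and its labelled peptide by more than half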;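 note: 0% = Smad3 plus labelled peptide maximal FRET and 100% = peptide-only background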
Active calls of the source: *; x = no result given. Compounds with a hit are over-represented: about 1.5% of the library has one in this group of screens.

SMILES | FAK blocker | PLK1 PBD inh | PLK1 inh | EphB4 ephrin blk | Smad3 FoxH1 inh
CC(C)(C)NC(=O)C1CCCN(S(=O)(=O)c2cccc3cccnc23)C1 (centres undefined) | 2 | -38 | 62* | 1 | 8
Nc1ccc2c(c1)C(=O)N(CCCCCC(=O)O)C2 | 0 | -4 | -6 | -4 | -12
O=C(Nc1ccccc1C(=O)N1CCOCC1)c1ccco1 | 0 | 4 | -11 | -5 | -1
O=C1c2ccccc2C(=O)c2c(Nc3cc4c5c(ccc6c7ccc8c9c(cc(Nc%10cccc%11c%10C(=O)c%10ccccc%10C%11=O)c(c3c56)c97)-c3ccccc3C8=O)C(=O)c3ccccc3-4)cccc21 | x | x | x | x | 73*
Fc1ccc(Sc2cc(Cl)c(-c3ccccc3)nn2)cc1 | 4 | -6 | -11 | 20* | x
CCn1c(SCC(=O)OC)nnc1-c1ccncc1 | -1 | 10 | -15 | 2 | -15
CC(Oc1ccccc1)C(=O)Nc1ccccc1O (centres undefined) | 0 | -18 | -12 | 7 | -20
CCOC(=O)N1CCC(n2c(SCC(=O)N3CCCC3)nc3ccccc3c2=O)CC1 | -2 | -12 | -10 | 0 | x
O=C(O)c1ccc(NC(CSCc2ccc(F)cc2)C(=O)O)c([N+](=O)[O-])c1 (centres undefined) | -1 | 12 | -8 | 4 | 13
O=C(Cn1nc(Cc2cccnc2)c2ccccc2c1=O)N1CCN(C(=O)c2ccco2)CC1 | -9 | -9 | 61* | 5 | -1
O=C(Cn1nc(Cc2ccncc2)c2ccccc2c1=O)N1CCN(C(=O)c2ccco2)CC1 | 0 | 13 | -5 | -6 | -8
Cc1ccc(-c2nc3nc4ccccc4nc3n2Cc2ccco2)cc1 | x | x | x | x | 64*
CCN(CC)CC[n+]1ccc2c(C)c3[nH]c4ccc(O)cc4c3c(C)c2c1 | x | x | x | x | 68*
COc1ccc(OC)c(-n2c(SCC(=O)Nc3cc(C)on3)nnc2-c2c[nH]c3ccccc23)c1 | 0 | -5 | 68* | 1 | 16
O=C(Nc1cccc(-c2cc3ccccc3oc2=O)c1)c1ccc(Br)o1 | 3 | -30 | -6 | -1 | -2
CCN1C(=O)CC(Sc2ccccc2N)C1=O (centres undefined) | -2 | -6 | -6 | -9 | 6
Cc1ccc2c(c1)NC(=O)c1cccnc1N2 | 12 | 6 | -13 | -3 | x
CCOc1cc(NC(=S)Nc2ccccc2)c(OCC)cc1NC(=O)c1ccc(OC)cc1 | 0 | -20 | -6 | -1 | x
CC1CCCCN1C(=O)CSc1nnc(CSc2ncccn2)n1C (centres undefined) | -5 | -19 | -10 | 0 | 73*
Cc1ccc(-c2nc(CS(=O)CC(=O)NCCC(C)C)c(C)o2)cc1 (centres undefined) | 4 | 9 | 67* | 3 | 3
CCCCOC(=O)Nc1nnc(CC)s1 | -3 | -5 | 4 | 8 | 8
Cn1cnnc1SCC(=O)Nc1ccc2nc(SCc3cccc4ccccc34)sc2c1 | 6 | -12 | -12 | 17* | -2
N/C(=N\OC(=O)Cc1cccc2ccccc12)c1ccccn1 | 1 | -27 | -1 | 5 | 5
C/C(=N\[N-]C(=[SH+])SCc1ccccc1)c1ccccn1.[Cl][Cu] | x | x | x | x | 81*
CCOC(=O)CNC(=O)CSc1ncnc2c1nnn2-c1ccc(F)cc1 | -5 | 22 | -10 | -9 | -6
SMILES | FAK blocker | PLK1 PBD inh | PLK1 inh | EphB4 ephrin blk | Smad3 FoxH1 inh
O=C1CCCC2=C1C1(O)C(=O)c3ccccc3C1(O)O2 (centres undefined) | 0 | -5 | -1 | -2 | 66*
O=C(CSc1ncn(-c2ccccc2)n1)Nc1nccs1 | 0 | -12 | 11 | 5 | 9
CCc1cc(=O)oc2cc(OCC(=O)O)c(Cl)cc12 | -1 | 16 | -10 | -1 | 7
Cc1noc(C)c1COC(=O)c1cccnc1SCC(=O)Nc1ccc2c(c1)OCO2 | 0 | 24 | -1 | -3 | 51*
CCCOc1ccc(N2C(=O)CC(NCCc3ccc(S(N)(=O)=O)cc3)C2=O)cc1 (centres undefined) | -2 | -23 | 13 | 10 | 4
CC1=NN(/C(=N\c2nnc(C)s2)Nc2ccc(C)cc2)[C@H](c2ccc(C)cc2)S1 | 21* | -8 | -5 | 1 | -6
CCCCn1c(NC(=O)C2CCCCC2)nc2ccccc21 | 0 | -26 | -1 | 4 | -21
COc1cc(C2NC(=O)NC(c3ccccc3)=C2C(C)=O)ccc1OCC(=O)O (centres undefined) | 0 | -7 | -4 | 10 | -3
CCCNc1ncccc1C(N)=O | x | x | x | x | 12
CSC1=NCCN1C(=O)COc1ccccc1 | -6 | 1 | 69* | 0 | -8
CCc1cccc(NC(=O)C2CCN(S(=O)(=O)c3cccs3)CC2)c1 | 0 | 13 | -46 | 5 | 14
Cc1oc(-c2ccc(Cl)cc2)nc1CN1CCCC(C(=O)N2CCN(C(=O)c3ccco3)CC2)C1 (centres undefined) | 2 | -5 | 62* | -2 | 8
CN1CCCc2cc(C=O)ccc21 | 0 | 21 | -3 | -9 | -3
N#CCCn1cc(/C=C(\C#N)c2nc3ccccc3s2)c(-c2ccc(F)cc2)n1 | 4 | -11 | -11 | 3 | -3
Cc1ccccc1NC(=O)CSc1nc(N)c(C#N)cc1C#N | 1 | -6 | 30 | 3 | -4
O=C(Nc1ccccc1C(=O)N1CCOCC1)c1ccncc1 | 5 | -4 | -9 | 15* | -3
O=C(O)CSc1n[nH]c(=O)[nH]c1=O | x | x | x | x | -19
NC(N)=NC(N)=Nc1c(F)c(F)c(F)c(F)c1F | x | x | x | x | 56*
O=C(Oc1ccccc1)c1cccc2cccnc12 | -3 | 3 | -15 | -2 | -8
CC(C)(C)c1nc(SCC(=O)Nc2nc3c(s2)CCCC3)c2ccccc2n1 | 9 | -30 | -9 | 0 | x
CCOC(=O)C(C(=O)OCC)c1cc(Br)c2noc3c2c1C(=O)c1ccccc1-3 | 15 | -14 | 2 | -6 | x
S=C(Nc1ccc2c(c1)OCO2)NC1CCN(Cc2ccccc2)CC1 | -1 | 2 | 5 | 1 | -9
COc1ccc(-n2c(COc3ccc(C)cc3)nnc2SCC(N)=O)cc1 | 0 | -20 | -6 | 3 | 1
COC(=O)c1sc2ncn(-n3c(C)ccc3C)c(=O)c2c1C | -1 | -10 | -12 | 0 | 60*
CCOC(=O)C1CCN(C(=O)COc2ccc(Br)cc2)CC1 | -10 | 6 | 6 | -7 | -17
O=C1c2ccccc2-c2cccc(NS(=O)(=O)c3ccc(C(F)(F)F)cc3)c21 | -1 | -43 | -9 | -1 | x
O=C(CC1Oc2ccccc2NC1=O)NC1CCCC1 (centres undefined) | -4 | -11 | 69* | 4 | 7
CCc1cccc(NC(=O)CS(=O)Cc2nc(-c3ccc(C)cc3)oc2C)c1 (centres undefined) | -1 | 1 | -4 | 2 | 1
CC1(C)Cc2cccc(OCC(=O)Nc3cccnc3)c2O1 | -7 | -24 | -10 | 4 | 13
